From PubChem BioAssay (NCI)
Several values for one entry are separate records, joined by “and”; a condition that tells them apart may be missing. Equal values may be shown once. This is part of a sample that, as a whole, favours compounds with a hit. Of some 79,000 tested, about 15% had one in any assay. Activity calls are given as the source filed them. Cut-off read from the data, not from the text of the source: active = growth inhibition above about 70%; inactive = the rest.

What was measured:
[1] = NCI Yeast Anticancer Drug Screen. Data for the rad50 strain (AID 155);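 note: 0% = growth of vehicle-only cultures of the same strain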; conditions: S. cerevisiae rad50 strain growth inhibition, active compounds read high; at 50.0 µM unless noted
Outline: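 Compounds were tested on a yeast strain with an engineered DNA damage repair alteration; the reported value is growth inhibition normalised to vehicle treatment.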

[2] = NCI Yeast Anticancer Drug Screen. Data for the mec2-1 strain (AID 157); conditions: S. cerevisiae mec2-1 strain, active compounds read high; at 50.0 µM unless noted
Outline: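 Readout is yeast growth inhibition, normalised to vehicle-treated controls, in the mec2-1 strain exposed to compound.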

[3] = NCI Yeast Anticancer Drug Screen. Data for the sgs1 mgt1 strain (AID 161);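 note: 0% = growth of cultures given vehicle only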; conditions: S. cerevisiae sgs1 mgt1 strain, active compounds read high; at 50.0 µM unless noted
Outline: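 Percent growth inhibition was derived by comparing compound-exposed mutant yeast with vehicle-exposed cultures. The strain carries alterations in DNA damage repair.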

[4] = NCI Yeast Anticancer Drug Screen. Data for the cln2 rad14 strain (AID 165);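 note: 0% = growth equal to vehicle treated cultures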; conditions: S. cerevisiae cln2 rad14 strain, active compounds read high; at 50.0 µM unless noted
Outline: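 Relative to vehicle controls, growth inhibition of compound-treated cln2 rad14 yeast was recorded.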

[5] = NCI Yeast Anticancer Drug Screen. Data for the bub3 strain (AID 167); conditions: S. cerevisiae bub3 mutant strain, active compounds read high; at 50.0 µM unless noted
Outline: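 Growth of a checkpoint-deficient yeast mutant is measured after compound exposure. Values represent inhibition relative to vehicle.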

[6] = NCI Yeast Anticancer Drug Screen. Data for the mlh1 rad18 strain (AID 175); conditions: S. cerevisiae mlh1 rad18 strain growth inhibition, active compounds read high; at 50.0 µM unless noted
Outline: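 Test agents were incubated with a yeast strain of defined genotype (DNA damage repair defect). Inhibition of growth was derived by comparison with vehicle-exposed cultures.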

Measured: growth inhibition

CCCC(C)C(=O)OCc1ccccc1 (stereo unspecified)
inactive: [1] 16.6% | [2] -9.5% | [3] 5.35% | [4] -13.7% | [5] 6.7% | [6] 5%

CCOC(=O)/C=C/CCC(C)(C)COC(C)=O
inactive: [1] -10.1% | [2] -1.4% | [3] -36.9% | [4] -49.8% | [5] 0.05% | [6] -31.9%

BrCC1CN=C(c2ccccc2)O1 (stereo unspecified)
inactive: [1] -5.55% | [2] -4% | [3] 2.65% | [4] -26.1% | [5] 1.6% | [6] -2.95%

O=C(CCC/C(CC(=O)c1ccc(Br)cc1)=N\O)Nc1ccccc1
inactive: [1] 52.9% | [2] 25.8% | [3] 17.8% | [4] 19.6% | [5] 28.7% | [6] 25.7%

CCNC(=O)COc1ccc(Cl)c(C)c1
inactive: [1] -13.6% | [2] -31.9% | [3] -30.4% | [4] -33.8% | [5] -23.2% | [6] -29.7%

O=c1[nH]nc(Cc2ccccc2)n1CCO
inactive: [1] 13.2% | [2] 2.65% | [3] 18.1% | [4] 1.3% | [5] 8.9% | [6] -43.4%

COc1cc(C2c3cc4c(cc3OC(N3CCOCC3)C2C)OCO4)cc(OC)c1O (stereo unspecified)
inactive: [1] -17.1% | [2] -25.8% | [3] -23.3% | [4] -12.5% | [5] -8.95% | [6] -8%

O=C(O)/C=C\C(=O)Nc1ccc2c(c1)Cc1cc(O)ccc1-2
inactive: [1] 7.95% | [2] 30.8% | [3] 17.8% | [4] 25.7% | [5] 21.9% | [6] -0.3%

CC1=CCC(CC2CO2)C1(C)C (stereo unspecified)
inactive: [1] -27.6% | [2] -48.4% | [3] -17.2% | [4] -9.95% | [5] -35.2% | [6] -31.1%

CCOP(=O)(OCC)/C(=C/n1c(=S)[nH]c2ccccc21)C(=O)OC
inactive: [1] -29.8% | [2] -55.1% | [3] -10% | [4] 0.9% | [5] -0.8% | [6] -22.2%

OCc1ccc(Cl)c(Cl)c1
inactive: [1] -4.15% | [2] -11.9% | [3] 0.1% | [4] 8.15% | [5] 2.8% | [6] 3.3%

CC1C2=C(CC(C)(C)CC2=O)NC2=C1C(=O)CC(C)(C)C2
inactive: [1] -7.3% | [2] -26.1% | [3] -8.55% | [4] -9.85% | [5] -7.4% | [6] -3.4%

O=C(Cc1ccccc1)N/N=C(/c1nc2ccc([N+](=O)[O-])cc2[nH]c1=O)C(O)c1ccccc1Cl (stereo unspecified)
inactive: [1] 0.8% | [2] 2.6% | [3] 6.8% | [4] 2.2% | [5] 5.7% | [6] 16.1%

Cc1cccc(C)c1NC(=O)CCc1nnc2s/c(=C\c3ccc(N(C)C)cc3)c(=O)n12
inactive: [1] 29.8% | [2] 30.1% | [3] 25.6% | [4] 0.15% | [5] 4.85% | [6] 10.3%

COc1ccc(OC)c(NC(=O)C(=O)C(C(C)=O)c2nc3ccc(Cl)cc3[nH]c2=O)c1 (stereo unspecified)
inactive: [1] -12.8% | [2] 7.75% | [3] -15.5% | [4] 12% | [5] 2.5% | [6] -7.35%

N=c1oc2ccc(Cl)cc2cc1C(=O)Nc1ccccc1
inactive: [1] 32.2% | [2] 32.7% | [3] -10.6% | [4] 14.1% | [5] 15.6% | [6] -35%

O=c1nc2c(c(-c3ccc(F)cc3)[nH]1)COC/C2=C\c1ccc(F)cc1
inactive: [1] 18.2% | [2] 11.3% | [3] 34.5% | [4] 21.1% | [5] 28.6% | [6] 33.2%

Nc1ccc2ncc(Nc3ccc(F)cc3)nc2c1
inactive: [1] 37.7% | [2] -22.6% | [3] 25.1% | [4] 23.4% | [5] 17.8% | [6] 15.6%

COc1cc(C(O)C2C(=O)OCC2C2(c3ccc4c(c3)OCO4)SCCCS2)cc(OC)c1OC (stereo unspecified)
inactive: [1] 36.1% and -8.8% | [2] -2.8% and -8.95% | [3] 35.4% and -21.5% | [4] 7.2% and 1.7% | [5] 10.1% and -2.95% | [6] 1.45% and 17.2%

Cc1ccc(S(=O)(=O)N/N=C/c2ccoc2)cc1
inactive: [1] -32.1% | [2] -8.6% | [3] -17.1% | [4] -3.9% | [5] 4.45% | [6] -14.4%

CCOC(=O)/C(C#N)=C/c1ccc(C)cc1
inactive: [1] 10.4% | [2] 15.8% | [3] 11.2% | [4] 6.15% | [5] 22.3% | [6] 22.9%

CN1C2=NC(=O)NC(=O)C23OC3c2ccccc21 (stereo unspecified) (tested in a mixture with another compound)
inactive: [1] 6.35% | [2] 12% | [3] -0.45% | [4] 14.7% | [5] 1.75% | [6] 18.9%

COC(=O)C(=O)C(C(=O)C=C(C)C)C(=O)C(=O)Nc1ccc(C)cc1C (stereo unspecified)
inactive: [1] -4.9% | [2] -17.5% | [3] -3.55% | [4] 11.2% | [5] -18.6% | [6] -29.6%

CN1N=CSC12C(=O)N(c1ccccc1)C(=O)N2c1ccccc1 (stereo unspecified)
inactive: [1] 0.4% | [2] -1.55% | [3] 0.95% | [4] 20.1% | [5] 3.15% | [6] -14.2%

COC(=O)CN(CC(=O)NCCCBr)C1CCCCC1N(CC(=O)OC)CC(=O)OC (stereo unspecified)
inactive: [1] -23.9% | [2] -17.1% | [3] 10.2% | [4] -23% | [5] -26.9% | [6] -22.7%

CC(C)N(CCO)CC(O)Cn1cnc2ncnc(N)c21 (stereo unspecified)
inactive: [1] 2.15% | [2] -10.8% | [3] -24.9% | [4] 6.7% | [5] -28.4% | [6] 4.45%

Cn1c2ccccc2c2c3c(ccc21)C(=O)N(c1ccccc1)C3=O
inactive: [1] 11.7% | [2] -4.7% | [3] 12.9% | [4] -3.5% | [5] 12.4% | [6] 2.95%

CCN(CC)CCCC(C)NCC1C(O)CCC2CN3CCc4c([nH]c5ccccc45)C3CC21 (stereo unspecified)
inactive: [1] 23.8% | [2] 9.45% | [3] 25.2% | [4] 23.6% | [5] 18.6% | [6] 25.1%

Cc1ccccc1C(=O)NCC(=O)O
inactive: [1] 10.8% | [2] -28.1% | [3] 8.2% | [4] 3.65% | [5] -4.1% | [6] 12.3%

CCCCCCCC[Si](c1ccccc1)(c1ccccc1)c1ccccc1
inactive: [1] 3.15% | [2] 22% | [3] 3.85% | [4] -9.8% | [5] -2.2% | [6] 10.4%

COc1cc(OC)c2c(c1)OC(c1cccnc1)C(c1ccccc1)C2=O (stereo unspecified)
inactive: [1] -5.2% | [2] -57.9% | [3] -5% | [4] -27.7% | [5] 12.5% | [6] 3.9%

O=C1c2ccccc2C(=O)N1c1ccc(OCCN2CCCCC2)cc1
inactive: [1] 11.8% | [2] -1.7% | [3] 7.45% | [4] 37.5% | [5] -2.05% | [6] 18.4%

COCCCCCCCCCCCC(=O)O
inactive: [1] -23.4% | [2] 1.3% | [3] -46.2% | [4] -0.15% | [5] -21.2% | [6] -63.7%

O=C1OCCOCCOCCOCCOC(=O)c2cccc1n2
inactive: [1] -10.2% | [2] 6.65% | [3] 12.6% | [4] 17.1% | [5] 5.2% | [6] 7.2%

Nc1ncnc2c1c(-c1ccc(Cl)cc1)cn2-c1ccc(I)cc1
inactive: [1] 2.45% | [2] 2.45% | [3] -17.2% | [4] -7.4% | [5] -1.1% | [6] 7%

CCC(C)(CC)c1ccc(C)cc1OC
inactive: [1] -4.9% | [2] 8.15% | [3] -7.1% | [4] 18.6% | [5] 24.6% | [6] 6.9%

CC1(c2nc3ccccc3[nH]2)CCC(C(N)=O)C(C)(C)O1 (stereo unspecified)
inactive: [1] 1.5% | [2] -13.2% | [3] -19.8% | [4] -2.55% | [5] -16.9% | [6] -10.6%

C=C1C=C2CCC3C(CCC4(C)C(C(C)CCCC(C)C)CCC34)C2(C)CC1 (stereo unspecified)
inactive: [2] 57.6% | [4] 60.6% | [5] 28.2%
active: [1] 82.5% | [3] 84.9% | [6] 74.2%

O=C(OC1CCC/C=C\CCCC1)c1ccc(Cl)cc1 (stereo unspecified)
inactive: [1] 1.45% | [2] -4.35% | [3] -16.4% | [4] -2.1% | [5] -1.5% | [6] 2.45%

O=C(Nc1ccc(S(=O)(=O)NC2CCCCC2)cc1)Oc1ccccc1C(=O)O
inactive: [1] 49% | [2] -1.65% | [3] 39.9% | [4] 26.1% | [5] 16.1% | [6] 32.1%

CCOC(=O)/C(=N/Nc1ccc(Cl)cc1)N1C(=S)C=C(C)NN(C)C1=S
inactive: [1] -6.35% | [2] -13.4% | [3] -22.1% | [4] -6.4% | [5] -4.8% | [6] 8.15%
